This excerpt belongs to a sample that is enriched for hits.
NS1 function inh = inhibitors of influenza NS1 protein function; actives 0.4% (n = 270,000); Potency, µM (doses to about 46.1 µM), inactives show at the highest dose activity, positive = more growth; calls by dose curve; further: actives are rising curves; nearly all actives have a fitted effect of over 50% in size
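OD600 was taken as the measure of yeast growth restored by compound in an NS1-expressing S. cerevisiae strain. Cells had been washed out of glucose medium and diluted 1:100 into galactose -URA medium, pH 6.0.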
Cruzain noTriton = inhibitors of Trypanosoma cruzi cruzain without detergent | P25779 | purified cruzain, Z-FR-AMC fluorescence, no detergent | Potency, µM, inactives show max response, negative = inhibition, hits mostly inhibitors | actives 2.3% (n = 200,000) | AID 1476;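 further: plate controls were enzyme without inhibitor for no effect and buffer without enzyme for full effect; nearly all actives have a fitted effect of over 40% in size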
Target sequence (P25779 123-467 limits assumed): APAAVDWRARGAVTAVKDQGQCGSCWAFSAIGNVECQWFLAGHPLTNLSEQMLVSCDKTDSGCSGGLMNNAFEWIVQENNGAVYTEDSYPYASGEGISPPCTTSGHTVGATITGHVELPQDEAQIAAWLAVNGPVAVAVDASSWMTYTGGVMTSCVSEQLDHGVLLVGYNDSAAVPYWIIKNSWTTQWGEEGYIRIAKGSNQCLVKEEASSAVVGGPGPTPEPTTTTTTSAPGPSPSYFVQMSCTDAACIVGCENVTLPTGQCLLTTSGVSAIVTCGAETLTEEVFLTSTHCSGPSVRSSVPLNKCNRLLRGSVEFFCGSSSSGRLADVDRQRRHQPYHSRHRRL
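Purified cruzain at 1.5 nM, pre-incubated 15 min with compound at room temperature in 100 mM sodium acetate pH 5.5, 5 mM DTT, 0.00005% Triton X-100. Reaction started with 2 uM Z-FR-AMC; AMC fluorescence increase over 60 s gives rate.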
Cruzain Triton = cruzain (T. cruzi) inhibition with detergent; P25779; purified cruzain, Z-FR-AMC fluorescence, 0.01% Triton; Potency, µM, for the others: max response, negative = inhibition, actives largely listed as inhibitors; actives 0.43% (n = 200,000); AID 1478;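 further: plate controls were neutral wells for no effect and buffer without enzyme for full effect; nearly all actives have a fitted effect of over 40% in size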
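Purified cruzain (1.5 nM final) was preincubated with compounds for 15 min at room temperature in 100 mM sodium acetate pH 5.5, 5 mM DTT, 0.01% Triton X-100. Reaction started with 2 uM Z-FR-AMC; AMC fluorescence change over 60 s gave activity.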
The depositor's hits bear a star; ? = inconclusive; / = not tested or not shown. Unless noted, the call rests on the fitted dose curve; in most records, active means well fitted curve in the direction sought with a large enough effect; inconclusive means small, poorly fitted or top-dose-only effect, or another doubt; inactive means no such curve, though single readings can be large; an effect the other way counts as inactive or inconclusive. Potency means the concentration at half of the fitted maximal effect.

SMILES | NS1 function inh | Cruzain noTriton | Cruzain Triton
O=c1c2c(n3nnnc3n1Cc1ccccc1)-c1ccccc1CC21CCCC1 | -10% | 25µM* | 4%
O=C(CN1CCN(c2ccccc2)CC1)Nc1ccccc1Cl | -34% | / | /
C=C(C(C)=O)C(O)c1cccc(Br)c1 (stereo not given) | / | 4% | 5%
CN1C(C)(C)CC(=NOC(=O)c2ccccc2)CC1(C)C | -2% | 2% | -1%
C[C@@]12CCC(O)C[C@H]1CCc1ccccc12 (stereo not given in full) | / | -9% | 4%
Cc1cccc(NC(=O)c2cc(S(=O)(=O)N3CCN(c4ccccc4F)CC3)ccc2F)c1C | / | -2% | 1%
CCOc1ccc(CNC(=O)c2ccccc2NC(=O)c2nsc3ccccc23)cc1 | / | -2% | 3%
CCc1ccc2[nH]c3nc(SCc4nnc(-c5ccc(C)cc5)o4)nnc3c2c1 | 5% | 13µM* | 0%
COc1ccc(Nc2oc(/C=C/c3ccccc3OC)nc2C#N)cc1 | / | ? | -1%
CCOc1cccc(-c2nnc3sc(-c4cc(OC)c(OC)cc4OC)nn23)c1 | ? | 0% | -4%
COc1ncc2nc(-c3ccc(F)cc3)c(=O)n(-c3ccccc3)c2n1 | / | -1% | -1%
COc1ccc(-c2nn3c(-c4ccc(F)cc4)nnc3s2)cc1 | -3% | ? | 2%
Cc1noc(C)c1-c1ccc2ncnc(N3CCOCC3)c2c1 | / | -4% | -3%
O=C(CSc1ccc2ccccc2c1Br)Nc1cccc(S(=O)(=O)NC2=NCCCCC2)c1 | ? | 20µM* | -5%
CC1=C(C(=O)Nc2ccccc2)C(c2ccccn2)n2nc(SCc3ccccc3)nc2N1 (stereo not given) | / | 12% | 0%
O=C(c1cn(-c2ccccc2)nc1-c1ccccc1)n1nnc2ccccc21 | 3% | ? | -3%
O=C1OCCN1C(=O)[C@H]1[C@H](c2ccccc2)C(c2cccc(Cl)c2)=NN1c1ccc(Br)cc1 | / | 13µM* | 1%
[O-]/C(=C(\C(=S)Nc1cccc2ccccc12)[n+]1ccccc1)c1ccc2c(c1)OCCO2 | 16% | 13µM* | -6%
Cc1ccccc1CCNC(=O)c1ccc2c(c1)c(C)c(C)n2Cc1ccccc1 | / | 20µM* | 3%
Cc1[nH]c(N=Nc2ccccc2)nc1N=Nc1ccccc1 | -56% | / | /
COc1ccccc1CNc1ncnc2c1c(-c1ccccc1)cn2-c1cccc(C)c1 | / | ? | 1%
CCOC(=O)c1sc(NC(=O)CSc2nc(-c3ccco3)cc(C(F)(F)F)n2)c(C(=O)OC)c1C | 9% | -9% | 1%
CCCOc1cccc(C(=O)N2CCCCC2CCN2CCCCC2)c1 (stereo not given) | / | -9% | -1%
Cc1ccc(NC(=O)CSc2ncc(S(=O)(=O)c3ccc(C(C)C)cc3)c(=O)[nH]2)cc1C | / | 2% | 0%
Cc1cc(N2CCOCC2)nc2ccc(NC(=O)CCC(=O)N3CCN(c4ccccc4)CC3)cc12 | 13% | / | /
SMILES | NS1 function inh | Cruzain noTriton | Cruzain Triton
COCCn1c(=O)c(-c2cn(C)c3ccccc23)nc2cnc(Oc3cccc(Cl)c3)nc21 | / | 14% | 1%
Cc1cccc(NC(=O)c2ccc(F)c(S(=O)(=O)N3CCN(c4ccc(F)cc4)CC3)c2)c1 | / | ? | 0%
CC1=NN(c2nc(-c3ccc(C)cc3)cs2)C(=O)C1N=Nc1cccc(C)c1 (stereo not given) | 9% | 13µM* | -5%
COCCn1c(=O)cnc2cnc(Oc3ccccc3)nc21 | / | 1% | -2%
CC(C)CCNC(=O)c1cc(-c2cccs2)nc2ccccc12 | -4% | / | /
CN(C)CCC[C@@H]1c2ccccc2Oc2ccc(C(F)(F)F)cc21 | -8% | -3% | 0%
O=C(O)CN(CCN(CC(=O)O)CC(=O)O)CC(=O)O.[Cu] | -3% | 7% | 4%
CCOc1ccc2c(C)nc(NC3=NC(C)(C)C=C(C)N3)nc2c1 | -2% | 16µM* | 16µM*
Clc1ccc(CCNc2nc3ccccc3n3nnnc23)cc1 | -4% | 25µM* | 4%
COc1cc(NC(=S)NC(=O)c2ccccc2C)ccc1NC(=O)c1cccs1 | 14% | -21% | 1%
Cc1ccc(S(=O)(=O)N2CCc3cc(C(=O)N(C)Cc4ccccc4)ccc32)cc1 | / | 5% | -5%
c1ccc(Nc2ncnc3ccc(-c4cccnc4)cc23)cc1 | / | -1% | 1%
CCCCC[C@H](O)/C=C/[C@H]1OC(O)C[C@H](O)[C@@H]1C/C=C\CC(=O)O (stereo not given in full) | / | -16% | 1%
CCN(C(=O)CSc1nc2ccccc2n1CC(=O)Nc1cccc(C#N)c1)c1ccccc1 | / | 0% | -3%
CCN1CCN(c2oc(/C=C/c3ccccc3OC)nc2C#N)CC1 | / | 32µM* | -25%
O=C(c1csnn1)N1CCC2(CCCN(c3ccccn3)C2)CC1 | / | -10% | -1%
Cc1csc(SCC(=O)c2cc(C)n(Cc3cccs3)c2C)n1 | -37% | 7% | -3%
NC(=S)N/N=C/c1cc([N+](=O)[O-])ccc1OCCOc1ccccc1 | 6% | 0.16µM* | 0.25µM*
Cc1ccc(OCC(O)C(C)NC(C)C)c2c1CCC2 (stereo not given) | 3% | 9% | -4%
O=c1oc2ccccc2cc1-c1csc(Nc2nc3c(F)cccc3s2)n1 | 27% | 32µM* | -3%
COc1ccc(Nc2ncnc3sc(-c4ccccc4)cc23)cc1 | -4% | 32µM* | -5%
Cc1nc(Nc2ccc(Cl)cc2Cl)sc1C(=O)Nc1ccccc1 | 5% | -8% | -5%
CS(=O)(=O)C1=NSC2=NC(=O)/C(=C\c3ccc(-c4ccccc4)o3)C(=N)N21 | 9% | 24% | -16%
Cc1ccccc1C1CC(=O)Oc2cc(C)c(Cl)c(C)c21 (stereo not given) | / | 7% | -2%
COc1cc(NC(=S)NC(=O)c2cc(C)cc(C)c2)ccc1NC(=O)c1cccs1 | 26% | 16µM* | -4%
SMILES | NS1 function inh | Cruzain noTriton | Cruzain Triton
Cc1nc2c(c(SCC(=O)Nc3ccccc3C(F)(F)F)n1)CCC2 | / | -7% | -2%
O=C(Nc1nc2ccccc2s1)c1cc2c(s1)-c1ccccc1OC2 | 5% | 13µM* | -1%
CCC1CCc2c(sc(NC(=O)CSc3nc(-c4ccco4)cc(C(F)(F)F)n3)c2C#N)C1 (stereo not given) | -1% | 1.3µM* | 4%
N#C/C(=C\c1cn(Cc2ccccc2)c2ccccc12)C(=O)NCc1ccco1 | -2% | -13% | -6%
CCOC(=O)CCCSc1nc(-c2ccc3c(c2)OCO3)cc(C(F)(F)F)c1C#N | 2% | 25µM* | -4%
CCC(C)(C)NC(=O)Cn1c(=O)ccc2cc(S(=O)(=O)N3CCC(C)CC3)ccc21 | / | 0% | -3%
O=C(Cc1ccccc1)NCC(=O)OCC(=O)c1cccc([N+](=O)[O-])c1 | 7% | -22% | -27%
CN(C)/C=C(\C=N\OCc1ccc(Cl)cc1Cl)C(=O)Nc1ccc(Cl)c(Cl)c1 | -44% | 20µM* | -6%
CN(C)c1ccc(N=O)cc1 | / | 32µM* | 25µM*
O=C(NCCc1nc2ccccc2n1Cc1ccc(Cl)cc1)c1ccccc1 | / | 17% | 6.3µM*
COC(=O)C1(C(=O)OC)CC2=CC(CC2=O)Cc2ccccc2[C@@H]1C[N+](=O)[O-] (stereo not given in full) | / | -8% | 2%
O=c1oc2ccccc2cc1-c1csc(Cc2nc(-c3ccc(Cl)cc3)cs2)n1 | 11% | 10µM* | -2%

From PubChem
